ELG1 repair inh: blocks ELG1-dependent DNA repair in HEK293T cells. HEK293T ELG1-luciferase reporter, luminescence, 16 h; DNA damage induced by 5-fluorouridine. Potency, µM (doses to about 46.1 µM), inactives show at the top dose activity change, negative = inhibition, actives largely listed as inhibitors. 330,000 tested, 2.3% active; note: % is set by controls: 0 for no effect and ±100 for the full control effect; nearly all actives have a fitted effect of over 55% in size
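Step one: seed 2,000 cells per well. Step two: pin-transfer compound or DMSO alongside 5-fluorouridine. Step three: incubate 16 hr, 37 °C, 5% CO2. Step four: add ONE-Glo, wait 30 min, read luminescence.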
ELG1 genotoxic: inducers of genotoxicity in HEK293T ELG1-luciferase cells; HEK293T ELG1-luciferase reporter, luminescence, 16 h; Potency, µM (top dose mostly 46 µM), for the others: at the top dose activity change, positive = activation, hits mostly activators; 330,000 tested, 1.3% active; note: % of control where 0% means no effect; nearly all actives have a fitted effect of over 60% in size
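After overnight (16 hr) compound treatment at 37 °C, ELG1-luciferase HEK293T cells were lysed with ONE-Glo; luminescence quantified 30 min later at room temperature.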
Rab9 promoter act: activates the Rab9 promoter; Huh7 Rab9 promoter-luciferase reporter, luminescence, 24 h; Potency, µM (series often up to 9.22 µM), for inactives: top-dose activation, negative = inhibition, actives largely listed as activators; 320,000 tested, 2.8% active; AID 485297; note: % of control where 0% means no effect; nearly all actives have a fitted effect of over 60% in size
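Quantitative HTS format; Huh7 Rab9-luciferase reporter cells (1500/well) receive compound 2 h post-plating, incubate 24 h at 37 °C, then get luciferase reagent for 10 min before luminescence reading.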
SMN2 splice enh: SMN2 splice variant enhancement | 210,000 tested, 2.8% active | Potency, µM (top dose mostly 46.1 µM), inactives show at the top dose activity change, positive = activation, actives largely listed as activators | AID 1458 | HEK293 SMN2-luciferase splicing reporter, luminescence, 30-36 h; note: % of control where 0% means no effect; nearly all actives have a fitted effect of over 55% in size
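qHTS luciferase splicing reporter: luminescence rises when SMN2 exon 7 is included in transfected HEK293 cells. Compound exposure lasted 30-36 h at 37C, with 4.5 mM final sodium butyrate as control, followed by a ONE-Glo read.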
FLuc counter: inhibits or activates purified firefly luciferase, miR-21 counter-screen; P08659; purified FLuc, Km substrates, luminescence inhibition; Potency, µM (series often up to 57.5 µM), without a hit: top-dose activity change, negative = inhibition, hits mostly inhibitors; 360,000 tested, 6.9% active;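 note: plate controls were vehicle for no effect and reference inhibitor for full effect; nearly all actives have a fitted effect of over 55% in size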
Target sequence (P08659 whole entry, looked up): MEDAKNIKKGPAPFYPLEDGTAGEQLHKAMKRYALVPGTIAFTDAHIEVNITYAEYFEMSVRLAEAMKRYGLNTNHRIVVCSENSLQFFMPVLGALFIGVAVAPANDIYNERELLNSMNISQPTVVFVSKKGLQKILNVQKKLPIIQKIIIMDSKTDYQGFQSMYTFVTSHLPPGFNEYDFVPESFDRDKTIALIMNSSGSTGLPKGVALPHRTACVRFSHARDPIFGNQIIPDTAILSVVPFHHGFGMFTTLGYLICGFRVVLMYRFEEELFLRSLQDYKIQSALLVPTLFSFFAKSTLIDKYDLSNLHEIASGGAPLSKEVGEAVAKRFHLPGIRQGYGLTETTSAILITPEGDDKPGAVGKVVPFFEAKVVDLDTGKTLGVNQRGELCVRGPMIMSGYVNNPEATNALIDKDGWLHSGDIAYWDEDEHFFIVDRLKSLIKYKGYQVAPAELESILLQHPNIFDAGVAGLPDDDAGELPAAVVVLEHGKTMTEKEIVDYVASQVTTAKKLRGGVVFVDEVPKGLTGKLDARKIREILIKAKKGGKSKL
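Biochemical qHTS of compounds, final roughly 60 µM downward over six points, against 10 nM purified firefly luciferase using Km concentrations of substrates (10 uM D-luciferin, 10 uM ATP) in Tris acetate pH 7.5 buffer; luminescence output.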
NPC1 prom act: NPC1 promoter activation; 320,000 tested, 2.4% active; AID 485313; Potency, µM (titrated, usually from 9.22 µM), inactives show at the top dose activation, actives largely listed as activators; Huh7 NPC1 promoter luciferase reporter, 24 h; note: % of control where 0% means no effect; nearly all actives have a fitted effect of over 60% in size
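In 1536-well qHTS, Huh7 cells harboring an NPC1 promoter–luciferase construct received compound for 24 h; activation was quantified by luminescence following luciferase reagent addition.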
Numbers without * were called inactive; ? = inconclusive; . = not tested or not shown; [ ] = another dose, or the depositor's remark. Compounds with a hit are over-represented: about 9.2% of the library has one in this group of screens. Calls come from the whole dose curve; as a rule, active = well fitted curve in the direction sought with a large enough effect; inconclusive = small, poorly fitted or top-dose-only effect, or another doubt; inactive = no such curve, though single readings can be large; an effect the other way counts as inactive or inconclusive. Potency is the fitted concentration of half-maximal effect.

SMILES	ELG1 repair inh	ELG1 genotoxic	Rab9 promoter act	SMN2 splice enh	FLuc counter	NPC1 prom act
COc1ccc2nc(N=Nc3c(O)ccc4ccccc34)sc2c1	-16.9%	7.0%	-29.2%	.	-15.6%	-0.5%
CCOC(=O)CNC(=O)CSc1nc(-c2ccc(C)cc2)ns1	20.2%	0.6%	15.7%	1.8%	12µM*	7.2%
O=C(N/N=C/c1ccc2nccnc2c1)c1ccc(Br)cc1	-16.6%	3.5%	-0.6%	.	?	-1.2%
COCCCNC(=O)CCc1nnc2ccc(N3CCC(C)CC3)nn12	9.6%	-0.4%	2.5%	.	0.7%	1.1%
CCOC(=O)c1[nH]cnc1N=Nc1c(O)ccc2ccccc12	13.5%	?	-23.8%	-96.4%	?	-8.4%
O=C1CCC(=O)N1c1nc2nc(-c3ccccc3)cc(=O)n2[nH]1	-4.4%	0.1%	-5.0%	19.3%	-8.7%	-1.2%
Cc1ccc(NC(=O)c2c(C)oc3c2C2=NCCN2C=N3)cc1F	.	.	.	.	-6.5%	.
N/C(=N\OC(=O)c1ccc(Br)o1)c1cccnc1	?	21.5%	?	.	?	27.5%
CCC(OCC(O)CN1CCCCC1)c1ccccc1 (stereo unspecified)	7.2%	0.3%	-1.6%	.	0.5%	-1.6%
CCCc1nn(C)c(C(=O)Nc2cccc(C)c2)c1Cl	?	?	?	19.4%	16.9µM*	?
Cc1ccc(-c2[nH]ncc2/C=N/n2c(C)nc3ccccc3c2=O)cc1	9.2µM*	-5.8%	-11.5%	.	-5.0%	-0.8%
O=C(NC1CCCCC1)C(c1ccc2ncccc2c1)N(Cc1cccs1)C(=O)c1cccs1 (stereo unspecified)	16.4µM*	-7.8%	8.3%	-8.7%	-5.1%	-0.5%
CCOC(=O)N1CCN(C(=O)c2ccc3nc(-c4ccccc4)c(-c4ccccc4)nc3c2)CC1	23.1µM*	-10.4%	-0.6%	.	3.1%	-2.5%
Cc1ccc2nc(-c3ccc(NC(=O)COC(=O)c4ccc(=O)[nH]c4)cc3)sc2c1	?	2.31µM*	0.562µM*	1.58µM*	3.38µM*	0.355µM*
Cc1ccnc(NC(=O)/C=C/c2cccs2)c1	?	?	0.631µM*	3.98µM*	3.01µM*	0.631µM*
COc1ccc(NC(=O)NCCN2C(=O)C3C4C=CC(C4)C3C2=O)cc1 (stereo unspecified)	?	?	?	11.2µM*	?	?
CS(=O)(=O)c1ccc(-c2csc(N3CCC(C(N)=O)CC3)n2)cc1	.	.	.	.	-8.8%	.
Cc1cccc(OCC(=O)OCC(=O)Nc2sccc2C(N)=O)c1	4.7%	0.2%	.	.	.	.
Cc1c(C)n(Cc2ccccc2)c2ccc(C(=O)N3CCN(c4ccc(F)cc4)CC3)cc12	.	.	.	.	-1.1%	.
O=c1oc(-c2ccco2)nc2sc3c(c12)CCCC3	?	0.4%	-3.2%	14.1µM*	1.51µM*	10.9%
COC(=O)COc1ccc2c(=O)c(-c3ccccc3)coc2c1	5.6%	-1.9%	1.3%	.	16.9µM*	2.9%
N#C/C(=C(/O)c1ccc(Br)s1)c1nc2ccccc2[nH]1	?	2.2%	-7.5%	.	?	-14.7%
O=C(Nc1nnc(C2CC2)s1)C1CCCCC1	?	12.8%	10.2%	.	-15.1%	12.2%
CN(C)CC(O)CN(c1ccccc1)c1ccccc1 (stereo unspecified)	?	-4.3%	-5.7%	.	-0.2%	-1.6%
Cc1ccnc2nc(C(=O)Nc3ccc4c(c3)OCO4)nn12	?	2.59µM*	1.58µM*	11.2µM*	10.7µM*	1.78µM*
SMILES	ELG1 repair inh	ELG1 genotoxic	Rab9 promoter act	SMN2 splice enh	FLuc counter	NPC1 prom act
C=C(C)CCC(C)N1CCC(n2nccc2NC(=O)CCCc2ccccc2)CC1 (stereo unspecified)	1.5%	-1.1%	0.0%	.	1.5%	-4.3%
Cc1ccccc1OCc1csc(N)n1	25.8%	5.0%	0.4%	5.4%	?	1.6%
CCOC(=O)C1(Cc2cccc(OC)c2)CCN(Cc2ccccc2)CC1	?	-12.3%	-1.0%	.	1.7%	0.3%
COc1cc(C(=O)Nc2ccc3nc4n(c(=O)c3c2)CCCC4)ccc1Br	-4.6%	-2.8%	-1.5%	.	-0.4%	-2.0%
COc1cc(SC)ccc1C(=O)NNC(=O)c1cc(C)oc1C	?	?	1.26µM*	.	1.9µM*	3.16µM*
O=c1c(/C=C(\O)c2ccc(F)cc2)nc2ccccc2n1-c1ccccc1	17.7%	?	?	1.5%	?	19.1%
CC1(C)Cc2c(sc3nc(-c4ccccc4)oc(=O)c23)CO1	?	-0.4%	20.8%	?	1.2µM*	27.4%
N#C/C(=C\c1ccc2c(c1)OCCO2)C(=O)Nc1nccs1	?	10.2%	0.8%	.	0.601µM*	1.7%
Cc1cc(C)c(C(=O)N(C)C2CCCN(Cc3ccccc3F)C2)o1 (stereo unspecified)	-0.9%	-3.6%	6.8%	.	0.7%	-5.0%
Cc1ccc(C(=O)COC(=O)CCC(=O)Nc2ccc(Oc3cc(C)ccc3C(C)C)cc2)cc1	.	.	.	-2.0%	-13.9%	.
CC[C@H](C)[C@@H](NC(=O)O[C@H]1C(=O)c2cc(OC)ccc2O[C@@H]1c1ccc(OC)c(Br)c1)C(=O)OC	.	.	.	2.9%	.	.
CN(Cc1cccnc1)C(=O)c1ccc2nc(Cc3ccccc3F)oc2c1	?	1.3%[9.26 µM]	?	.	23.9µM*	26.7%
O=C(Nc1ccc(-c2csc(Nc3ccccc3)n2)cc1)c1ccccc1	-22.9%	10.0%	-0.1%	.	13.5µM*	-4.5%
CCCCOc1ccc(-c2nc(SCC(N)=O)n[nH]2)cc1	?	11.9%	25.5%	9.6%	10.7µM*	?
CC(/C=N/NC(=O)c1ccc(Cn2cc([N+](=O)[O-])cn2)o1)=C\c1ccccc1	?	12.2%	3.8%[1.84 µM]	.	2.39µM*	?
O=C(Nc1nnc(C23CC4CC(CC(C4)C2)C3)s1)c1ccco1	?	1.16µM*	1.78µM*	16.2%	2.13µM*	1.78µM*
O=C(COC(=O)c1cccc(Br)c1)NCCNC(=O)COC(=O)c1cccc(Br)c1	6.51µM*	-9.2%	0.0%	.	-1.4%	9.4%
COc1ccc2c(c1)S/C(=C\C(=O)c1ccncc1)N2C	?	20.6µM*	?	1.8%	6.75µM*	?
O=C(N/N=C/c1ccc(O)cc1O)C(=O)N/N=C/c1ccc(O)cc1O	-10.7%	1.7%	-5.3%	.	0.4%	2.8%
Oc1ccc(-c2csc(Nc3ncccn3)n2)c(O)c1	?	7.3µM*	1.12µM*	11.2µM*	3.01µM*	3.16µM*
Cc1ccc(-c2nnc(NC3CCCCC3)c3ccccc23)cc1S(=O)(=O)N1CCN(C)CC1	23.1µM*	1.2%	4.6%[1.84 µM]	0.8%	-4.5%	-0.5%
COc1ccc(C2N=C(c3ccccc3)C(C)(C)N2O)cc1 (stereo unspecified)	-2.2%	3.0%	7.7%	-2.2%	7.5%	-5.9%
CC(C)CCC(CC(C)O)C(=O)NNC(=S)Nc1ccccc1 (stereo unspecified)	2.0%	1.5%	-0.5%	.	-2.6%	-4.8%
CCn1c(C(=O)NCc2ccccc2Cl)cc2sc(Cl)cc21	.	.	.	110.6%	?	.
